Four molecules from PubChem BioAssay (EPA / NIEHS) can be followed below.

Calls of active or inactive are those of the source. How the source made its calls: active means hit-call score of the fitted dose curve at least 0.9, where 1 is the maximum; inactive means score below 0.9.

Experiment [1] in a line: ATG_CRE_CIS: Attagene CIS-FACTORIAL HepG2 Assay for human cAMP Responsive Element (CRE) binding protein 3 (AID 2282926). The note with it: HepG2 CRE cis-reporter, Attagene multiplexed mRNA; actives raise or lower the signal. The method in brief:
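Liver-derived HepG2, transfected with a CRE-containing reporter panel, exposed 24 h; transcript levels sized and quantified by capillary electrophoresis of labelled amplicons; signal changes either way referenced to vehicle.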

Experiment [2] concerns the target CCAAT/enhancer-binding protein beta (Homo sapiens) (UniProt P17676). Put plainly: ATG_C_EBP_CIS: Attagene CIS-FACTORIAL HepG2 Assay for human CCAAT/Enhancer Binding Protein (C/EBP) beta (AID 2282927). The settings on record: HepG2 Attagene cis-factorial transcription factor reporter; actives raise or lower the signal. The method in brief:
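Transiently transfected HepG2 (MRTU library, endogenous TF-driven promoters); 24 h dosing; total RNA → oligo(dT) RT → PCR → 6-FAM primer extension → HpaI digest → CE; fit bidirectionally vs DMSO.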

Experiment [3] is described as follows: ATG_CMV_CIS: Attagene CIS-FACTORIAL HepG2 Assay for human CMV (Internal Marker) (AID 2282928).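 Further: endpoint acts as a background internal control marker rather than a target.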 The settings on record: HepG2 CMV promoter reporter, transcription factor profiling; actives raise or lower the signal. A digest of the protocol:
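Reporter transcripts from transfected HepG2 cells are isolated after 24 h of chemical dosing, reverse-transcribed and amplified. Fragments labeled with 6-FAM are cut with HpaI and quantified by capillary electrophoresis; DMSO defines baseline.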

Experiment [4] can be described thus: ATG_DR4_LXR_CIS: Attagene CIS-FACTORIAL HepG2 Assay for human Liver X Receptor (LXR), DR4 submotif (AID 2282929). The note with it: HepG2 Attagene DR4 cis-reporter, mRNA transcription; actives raise or lower the signal. A digest of the protocol: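 Readout: reporter transcript fluorescence after RT-PCR and capillary electrophoresis, fitted bidirectionally against DMSO controls. Human HepG2 liver cells carried transiently transfected multiplexed reporter constructs; endogenous transcription factor activity measured 24 h post-dosing.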

For experiment [5], the target named is Aryl hydrocarbon receptor (Homo sapiens) (UniProt P35869). Put plainly: ATG_Ahr_CIS: Attagene CIS-FACTORIAL HepG2 Assay for human Aryl Hydrocarbon Receptor (Ahr) (AID 2282930). The note with it: HepG2 AhR cis-factorial reporter transcription; actives raise or lower the signal. The method in brief:
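Read-out: reporter mRNA quantified by RT-PCR with fluorescent primer extension and capillary electrophoresis. Human HepG2 liver cells carried transfected cis-promoter reporter units and were exposed to chemical for 24 h; gain or loss fitted relative to DMSO.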

Experiment [6] in a line: ATG_AP_1_CIS: Attagene CIS-FACTORIAL HepG2 Assay for human Activator Protein 1 (AP-1) (AID 2282931). The settings on record: HepG2 Attagene cis-factorial AP-1 reporter mRNA; actives raise or lower the signal. A digest of the protocol: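 Reporter transcripts were measured 24 h after dosing by RT-PCR and capillary electrophoresis of fluorescent fragments. Cells: HepG2 carrying transfected cis-regulated reporter constructs reading endogenous factor activity. Gain or loss fitted against DMSO.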

Experiment [7] is described as follows: ATG_AP_2_CIS: Attagene CIS-FACTORIAL HepG2 Assay for human Activator Protein 2 (AP-2) (AID 2282932). The note with it: HepG2 AP-2 cis-reporter, Attagene transcription factor profiling; actives raise or lower the signal. The method in brief:
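Liver-derived HepG2 line, cis-reporter system measuring endogenous factors; 24 h dosing; reporter mRNA detected by fluorescent RT-PCR and capillary electrophoresis.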

A short description of experiment [8]: ATG_BRE_CIS: Attagene CIS-FACTORIAL HepG2 Assay for human Bone Morphogenetic Protein (BMP) Response Element (BRE) (AID 2282933). The settings on record: HepG2 BMP response element reporter, Attagene transcription factor profiling; actives raise or lower the signal. A digest of the protocol: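 Fluorescence-labelled reporter cDNA fragments, separated by capillary electrophoresis, gave the signal for this component of a 52-readout multiplex. HepG2 cells were transfected, exposed to chemicals for 24 h, and compared with DMSO using bidirectional fitting.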

The target in experiment [9] is Retinoic acid receptor alpha (Homo sapiens) (UniProt P10276). Description: ATG_DR5_RAR_CIS: Attagene CIS-FACTORIAL HepG2 Assay for human Retinoic Acid Receptor Alpha (RARE), DR5 submotif (AID 2282934). The note with it: HepG2 Attagene cis-factorial RARE DR5 reporter, mRNA; actives raise or lower the signal. The method in brief:
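Read-out: DR5-driven reporter transcript measured by RT-PCR, 6-FAM primer extension, HpaI digest and capillary electrophoresis. Human HepG2 liver cells carry transiently transfected cis-element reporter constructs; dosing lasts 24 h. Gain or loss of signal fitted against DMSO baseline.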

The target in experiment [10] is Transcription factor E2F1 (Homo sapiens) (UniProt Q01094). Description: ATG_E2F_CIS: Attagene CIS-FACTORIAL HepG2 Assay for human E2F Transcription Factor 1 (AID 2282935). The settings on record: HepG2 Attagene cis-reporter, E2F reporter RNA transcripts; actives raise or lower the signal. A digest of the protocol: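 Liver-derived HepG2 cells expressing transfected promoter-driven reporter units received test chemical for 24 hours. Signal gains or losses were fitted bidirectionally against DMSO.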

Experiment [11] is described as follows: ATG_M_61_CIS: Attagene CIS-FACTORIAL HepG2 Assay for M61 Transcription Factor (Internal Marker) (AID 2282937). The settings on record: HepG2 Attagene CIS-FACTORIAL M61 internal marker reporter; actives raise or lower the signal. A digest of the protocol: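 Readout: fluorescent reporter mRNA fragments resolved by capillary electrophoresis after RT-PCR. Transiently transfected human HepG2 cells carried MRTU constructs reporting endogenous TF activity; 24 h chemical exposure; gain or loss of signal fitted relative to DMSO.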

The nature of experiment [12]: ATG_EGR_CIS: Attagene CIS-FACTORIAL HepG2 Assay for human Early Growth Response 1 (EGR1) (AID 2282938). The note with it: HepG2 Attagene CIS-FACTORIAL EGR reporter mRNA; actives raise or lower the signal. The method in brief: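 Read-out: fluorescent reporter-mRNA fragments resolved by capillary electrophoresis after RT-PCR, 24 h post-dose in transiently transfected HepG2. Endogenous transcription-factor activity reported via cis-element-regulated reporter units; gain or loss fitted relative to DMSO.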

A short description of experiment [13]: ATG_M_19_CIS: Attagene CIS-FACTORIAL HepG2 Assay for M19 Transcription Factor (Internal Marker) (AID 2282939). The note with it: HepG2 Attagene CIS-FACTORIAL M19 internal marker reporter; actives raise or lower the signal. A digest of the protocol: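 HepG2, MRTU transient transfection, 24 h dosing. Total RNA → RT-PCR → 6-FAM primer extension → HpaI digest → CE fluorescence. Bidirectional curve fit, DMSO negative control.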

Experiment [14] is described as follows: ATG_Ets_CIS: Attagene CIS-FACTORIAL HepG2 Assay for human Erythroblast Transformation Specific (ETS) (AID 2282941). The note with it: HepG2 ETS cis-reporter transcription, actives raise or lower the signal. A digest of the protocol:
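Bidirectional fit versus DMSO of reporter mRNA signal, detected by RT-PCR and capillary electrophoresis in HepG2 cells transiently transfected with cis-element reporters and dosed 24 h.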

Experiment [15] has as its target Hepatocyte nuclear factor 3-beta (Homo sapiens) (UniProt Q9Y261). Description: ATG_FoxA2_CIS: Attagene CIS-FACTORIAL HepG2 Assay for human Forkhead box A2 (FOXA2) (AID 2282942). The note with it: HepG2 cis-reporter transcription factor activity, 24 h; actives raise or lower the signal. The method in brief: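 Readout: fluorescent reporter transcripts resolved by capillary electrophoresis after RT-PCR. Transiently transfected HepG2, 24 h compound exposure, endogenous TF activity at cis promoter elements. Gain or loss of signal fitted relative to DMSO.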

Experiment [16] is described as follows: ATG_FoxO_CIS: Attagene CIS-FACTORIAL HepG2 Assay for human Forkhead box O (FoxO) (AID 2282943). The settings on record: HepG2 Attagene cis-reporter, FoxO element, mRNA; actives raise or lower the signal. The method in brief:
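Read-out: fluorescence of 6-FAM-labelled reporter cDNA fragments resolved by capillary electrophoresis. Transiently transfected HepG2 cells were dosed for 24 h; activity fitted in both directions relative to DMSO controls.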

A short description of experiment [17]: ATG_GLI_CIS: Attagene CIS-FACTORIAL HepG2 Assay for human Zinc Finger Protein GLI1 (AID 2282945). The settings on record: HepG2, Attagene cis-factorial reporter mRNA, GLI element; actives raise or lower the signal. The method in brief: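 Transiently transfected HepG2 cells report endogenous transcription factor activity via cis-element-driven reporter units. After 24 h compound exposure, reporter mRNA was measured by RT-PCR with capillary electrophoresis; bidirectional fitting against DMSO baseline.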

Experiment [18] has as its target Bile acid receptor (Homo sapiens) (UniProt Q96RI1). Put plainly: ATG_IR1_CIS: Attagene CIS-FACTORIAL HepG2 Assay for human Nuclear Receptor Subfamily 1 Group H Member 4 (NR1H4), IR1 submotif (AID 2282946). The note with it: IR1 reporter transcription, actives raise or lower the signal. The method in brief: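 Fluorescence of capillary-separated, HpaI-digested RT-PCR reporter products gave IR1-element mRNA induction in HepG2 cells 24 h after dosing. Endogenous transcription factors drove the cis-regulated reporters; activity was fitted bidirectionally against DMSO.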

Experiment [19] in a line: ATG_E_Box_CIS: Attagene CIS-FACTORIAL HepG2 Assay for human Enhancer Box (E-box) (AID 2282936). The note with it: HepG2 E-box cis-reporter transcription, actives raise or lower the signal. A digest of the protocol:
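In this cell-based setup, HepG2 cells bearing transfected promoter-driven reporter units were exposed to chemicals for 24 h; reporter transcripts were amplified, 6-FAM-labelled, cut with HpaI and sized by capillary electrophoresis.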

Experiment [20] can be described thus: ATG_GATA_CIS: Attagene CIS-FACTORIAL HepG2 Assay for human GATA Binding Protein (AID 2282944). The settings on record: HepG2 GATA cis-element reporter, Attagene multiplex mRNA; actives raise or lower the signal. A digest of the protocol: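 Cells: HepG2, transiently transfected with cis-regulated reporter transcription units. Exposure: 24 h. Detection: RT-PCR plus capillary electrophoresis of FAM-labeled fragments. Analysis: bidirectional, DMSO as baseline.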

Chain of Hepatocyte nuclear factor 3-beta (Homo sapiens) (Q9Y261 whole entry, looked up): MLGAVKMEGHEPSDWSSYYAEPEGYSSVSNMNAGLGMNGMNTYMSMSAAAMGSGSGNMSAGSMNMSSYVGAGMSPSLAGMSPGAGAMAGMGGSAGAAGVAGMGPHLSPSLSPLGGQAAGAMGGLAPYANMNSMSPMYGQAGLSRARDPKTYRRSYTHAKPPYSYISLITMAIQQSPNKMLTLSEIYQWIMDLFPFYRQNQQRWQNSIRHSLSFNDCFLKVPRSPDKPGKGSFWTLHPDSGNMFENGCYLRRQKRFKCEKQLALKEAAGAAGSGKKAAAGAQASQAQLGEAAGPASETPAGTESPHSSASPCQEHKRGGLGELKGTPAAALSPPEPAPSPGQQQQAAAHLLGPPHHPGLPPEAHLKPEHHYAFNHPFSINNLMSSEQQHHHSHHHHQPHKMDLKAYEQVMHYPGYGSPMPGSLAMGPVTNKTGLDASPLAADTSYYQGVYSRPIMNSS
Chain of Transcription factor E2F1 (Homo sapiens) (Q01094 whole entry, looked up): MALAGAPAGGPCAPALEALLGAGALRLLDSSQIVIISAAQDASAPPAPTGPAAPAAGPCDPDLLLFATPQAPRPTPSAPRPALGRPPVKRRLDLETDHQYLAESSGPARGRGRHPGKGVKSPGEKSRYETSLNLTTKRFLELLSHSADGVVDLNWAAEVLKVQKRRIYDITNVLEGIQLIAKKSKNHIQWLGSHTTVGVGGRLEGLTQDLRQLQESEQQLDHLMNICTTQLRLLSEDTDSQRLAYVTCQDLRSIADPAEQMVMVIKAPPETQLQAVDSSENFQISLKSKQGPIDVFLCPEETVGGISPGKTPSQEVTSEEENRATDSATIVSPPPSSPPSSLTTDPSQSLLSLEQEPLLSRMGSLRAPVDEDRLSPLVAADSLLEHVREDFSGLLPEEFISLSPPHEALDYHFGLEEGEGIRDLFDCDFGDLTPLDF
Chain of CCAAT/enhancer-binding protein beta (Homo sapiens) (P17676 whole entry, looked up): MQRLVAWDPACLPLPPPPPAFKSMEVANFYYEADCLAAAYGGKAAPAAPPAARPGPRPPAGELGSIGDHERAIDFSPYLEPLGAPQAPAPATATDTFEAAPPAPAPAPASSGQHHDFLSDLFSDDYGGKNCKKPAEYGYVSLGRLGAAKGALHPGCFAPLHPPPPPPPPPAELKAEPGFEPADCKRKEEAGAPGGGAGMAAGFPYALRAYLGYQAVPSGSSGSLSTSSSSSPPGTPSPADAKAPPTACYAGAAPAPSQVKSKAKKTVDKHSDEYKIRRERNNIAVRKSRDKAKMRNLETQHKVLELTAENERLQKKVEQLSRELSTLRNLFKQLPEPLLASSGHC
Chain of Aryl hydrocarbon receptor (Homo sapiens) (P35869 whole entry, looked up): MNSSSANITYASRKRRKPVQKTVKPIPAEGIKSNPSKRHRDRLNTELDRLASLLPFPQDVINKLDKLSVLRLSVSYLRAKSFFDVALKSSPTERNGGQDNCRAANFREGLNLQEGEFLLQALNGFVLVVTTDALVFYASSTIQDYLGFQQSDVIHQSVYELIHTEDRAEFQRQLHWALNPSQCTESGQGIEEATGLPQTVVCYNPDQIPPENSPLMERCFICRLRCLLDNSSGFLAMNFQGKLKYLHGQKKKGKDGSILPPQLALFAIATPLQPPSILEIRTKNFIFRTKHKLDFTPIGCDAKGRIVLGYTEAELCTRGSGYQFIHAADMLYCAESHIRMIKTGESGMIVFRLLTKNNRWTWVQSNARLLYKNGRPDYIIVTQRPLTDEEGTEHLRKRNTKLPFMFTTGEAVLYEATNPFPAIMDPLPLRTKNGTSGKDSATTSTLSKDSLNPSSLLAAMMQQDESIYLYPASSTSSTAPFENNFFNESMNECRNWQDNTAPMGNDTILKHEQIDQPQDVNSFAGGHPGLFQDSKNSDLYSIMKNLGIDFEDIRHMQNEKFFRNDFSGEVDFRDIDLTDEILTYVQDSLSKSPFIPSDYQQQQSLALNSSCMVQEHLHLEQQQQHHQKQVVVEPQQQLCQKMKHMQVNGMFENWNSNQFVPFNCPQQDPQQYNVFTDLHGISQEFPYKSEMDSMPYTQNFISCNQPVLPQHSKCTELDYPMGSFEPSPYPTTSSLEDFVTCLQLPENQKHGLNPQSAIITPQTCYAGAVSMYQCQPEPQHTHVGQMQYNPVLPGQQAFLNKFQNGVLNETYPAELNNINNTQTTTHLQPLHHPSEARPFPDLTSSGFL
Chain of Retinoic acid receptor alpha (Homo sapiens) (P10276 whole entry, looked up): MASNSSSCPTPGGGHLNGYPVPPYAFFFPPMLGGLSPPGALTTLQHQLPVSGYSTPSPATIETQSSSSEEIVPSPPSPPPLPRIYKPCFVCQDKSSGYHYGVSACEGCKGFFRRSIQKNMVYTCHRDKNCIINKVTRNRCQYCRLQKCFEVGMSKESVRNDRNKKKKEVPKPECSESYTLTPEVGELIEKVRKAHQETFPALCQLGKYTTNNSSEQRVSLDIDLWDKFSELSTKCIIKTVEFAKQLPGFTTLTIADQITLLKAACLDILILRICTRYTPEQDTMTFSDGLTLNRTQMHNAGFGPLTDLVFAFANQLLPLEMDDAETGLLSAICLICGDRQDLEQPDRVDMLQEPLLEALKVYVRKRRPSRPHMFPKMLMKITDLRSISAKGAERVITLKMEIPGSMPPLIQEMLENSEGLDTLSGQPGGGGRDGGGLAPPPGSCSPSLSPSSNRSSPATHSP
Chain of Bile acid receptor (Homo sapiens) (Q96RI1 whole entry, looked up): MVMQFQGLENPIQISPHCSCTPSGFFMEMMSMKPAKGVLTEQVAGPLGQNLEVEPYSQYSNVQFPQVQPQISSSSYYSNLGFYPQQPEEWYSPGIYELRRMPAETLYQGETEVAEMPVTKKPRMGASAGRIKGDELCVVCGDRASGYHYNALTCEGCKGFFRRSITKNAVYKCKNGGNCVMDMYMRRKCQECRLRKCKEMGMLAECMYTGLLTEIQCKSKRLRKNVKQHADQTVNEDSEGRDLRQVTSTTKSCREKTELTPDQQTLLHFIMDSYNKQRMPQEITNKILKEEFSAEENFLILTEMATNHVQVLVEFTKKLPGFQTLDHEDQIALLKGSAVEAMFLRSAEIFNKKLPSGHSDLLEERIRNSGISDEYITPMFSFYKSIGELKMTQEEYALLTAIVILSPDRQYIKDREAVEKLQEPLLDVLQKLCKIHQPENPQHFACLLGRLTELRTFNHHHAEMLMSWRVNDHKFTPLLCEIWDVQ

For `Nc1c(Cl)cc([N+](=O)[O-])cc1Cl`, the concentration at half-maximal activity (AC50) in [1] was 35.1 µM (active); in experiment [2], 73.8 µM (active); in [3], 50 µM (active); in experiment [6], 75.2 µM (active); in experiment [8] it was 36.1 µM (active); in [15], 76.1 µM (active). Besides, the result in experiment [4], in [5], in experiment [7], in experiment [9], in [10] and in [11] was inactive. The molecule was classed as inactive in experiment [12], in experiment [13], in experiment [14], in [16], in [17] and in [18].

Regarding `CCOP(=S)(OCC)SCCSCC`, the molecule was classed as inactive in [1], in experiment [2], in experiment [3], in experiment [4], in [5] and in experiment [6]. The outcome in experiment [7], in experiment [8], in experiment [9], in experiment [10], in [11] and in [12] was inactive. The outcome in experiment [13], in [14], in experiment [15], in experiment [16] and in [17] was inactive.

`CC[C@H](C)[C@H]1O[C@]2(C=C[C@@H]1C)C[C@@H]1C[C@@H](C/C=C(\C)[C@@H](O[C@H]3C[C@H](OC)[C@@H](O[C@H]4C[C@H](OC)[C@@H](NC)[C@H](C)O4)[C@H](C)O3)[C@@H](C)/C=C/C=C3\CO[C@@H]4[C@H](O)C(C)=C[C@@H](C(=O)O1)[C@]34O)O2`: the result in experiment [1], in experiment [2], in experiment [3], in experiment [4], in experiment [5] and in experiment [6] was inactive. Further, the call in [7], in experiment [8], in experiment [10], in experiment [19], in [11] and in experiment [12] was inactive. Further, the molecule was classed as inactive in experiment [13], in experiment [14], in experiment [15], in experiment [16] and in [17].

Regarding `Cc1nn(-c2cc(NS(C)(=O)=O)c(Cl)cc2Cl)c(=O)n1C(F)F`, the call in experiment [1], in experiment [2], in experiment [3], in experiment [4], in experiment [5] and in [6] was inactive. Besides, the molecule was called inactive in [7], in [8], in experiment [10], in experiment [11], in experiment [12] and in experiment [13]. Also, the molecule was classed as inactive in [14], in experiment [15], in experiment [16], in [20] and in experiment [17].

The AC50 is the concentration giving half of the maximal activity seen.
